Assay results published in PubChem BioAssay AID2685 (National Center for Advancing Translational Sciences (NCATS), 2010).
Hit rate of the full screen: of about 320,000 compounds, about 2,100 (0.66%) were called active. Inconclusive results (about 53%) are left out. Calls follow the shape of the dose curve; as a rule, active = well fitted inhibition curve with a large enough effect in the signal ratio, with a control signal flat (not every such curve was filed as active); inconclusive = small, poorly fitted or top-dose-only effect, or effect the other way, or a change in a side signal; inactive = flat fitted curve, though single readings scatter; the % refers to the signal ratio. Many of the other results were omitted from the sample, so actives are more common in it than they were.

Test: qHTS Assay for Lipid Storage Modulators in Drosophila S3 Cells;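 as to cell number change: cells counted by Cell Tracker Red CMTPX staining in the red channel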; as to lipid storage change, negative = inhibition: % is scaled to controls: 0 for no effect and ±100 for the full control effect
Conditions: BODIPY lipid droplet fluorescence, 18-24 h, cells fed with added oleic acid; cell number change: measured here: cell count max response; series mostly up to 46.1 µM; lipid storage change, negative = inhibition: at the top concentration
Procedure, shortened: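 Laser-scanning cytometry quantifies lipid droplet accumulation (500–530 nm total intensity; droplet/cell object ratio) in oleic acid-fed (400 uM added) Drosophila S3 cells treated with a concentration series. 20 uM Triacsin C defined 100% inhibition.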
Potency is read from the fitted curve at half-maximal effect.

Row | Structure (SMILES) | lipid storage change, negative = inhibition | cell number change | outcome | Potency
1 | Fc1ccc(N/N=C(/c2ccccc2)c2ccccn2)cc1 | 8.3% (inactive) | 9.54% |  | 
2 | COc1ccccc1CNC(=O)COC(=O)c1cc(C)oc1C | 4.54% (inactive) | 0.0455% |  | 
3 | C#CCNC(=O)C1=C[C@@H](c2coc3ccccc3c2=O)C[C@@H](OCCCCO)O1 | -3.82% (inactive) | 6.85% |  | 
4 | Cc1ccc(CS(=O)(=O)c2ncc(Cl)c(C(=O)Nc3ccc(OC(F)F)cc3)n2)cc1 |  |  |  | 1.16 µM (active)
5 | O=S(=O)(NCC(c1ccco1)N1CCN(c2ccccc2F)CC1)c1ccc2c(c1)OCCO2 (stereo not drawn) |  |  |  | 23.1 µM (active)
6 | COc1ccc(OCc2nc3ccc(S(=O)(=O)Nc4ccccc4Cl)cc3[nH]2)cc1 | 0.493% (inactive) | 18.1% |  | 
7 | O=C(c1ccccc1)N1CCCc2ccccc21 | -0.33% (inactive) | 0.741% |  | 
8 | CN=C1S/C(=C\c2ccc(SC)cc2)C(=O)N1C |  | 4.2% |  | 0.13 µM (active)
9 | CCc1ccc(-n2c(C)cc(/C=N/NC(=O)OC)c2C)cc1 | 7.36% (inactive) | -6.79% |  | 
10 | CCOC(=O)c1sc2nc3n(c(=O)c2c1C)CCCCC3 | 14.1% (inactive) | -6.59% |  | 
11 | Cc1nc(CN2CCCC2=NC#N)n(-c2ccccc2)n1 | -0.104% (inactive) | 7.55% |  | 
12 | CCn1c(C)[n+](CC)c2ccc(S(=O)(=O)N(C)C)cc21 | 2.28% (inactive) | 4.86% |  | 
13 | CC(C)NC(=O)CCCOc1ccc(Cl)cc1Cl | 2.67% (inactive) | 5.02% |  | 
14 | COc1ccccc1NC(=O)COC(=O)CCn1c(C)csc1=O | 22.3% [at 0.0737 µM] (inactive) | -23.2% |  | 
15 | O=C(COc1ccccc1)NNC(=S)NC(=O)c1ccc(Cl)cc1Cl | 3.86% (inactive) | -11.7% |  | 
16 | CCOc1cccc(OCCn2cnc3ccccc3c2=O)c1 | 5.79% (inactive) | 10.8% |  | 
17 | O=C(Nc1cccc([N+](=O)[O-])c1)C(=O)N1CCCCC1 | 14.2% (inactive) | -20.3% |  | 
18 | COc1cc(/C=C2\SC(=S)N(CC(=O)Nc3ccc(O)cc3)C2=O)cc(OC)c1OC | 12.1% (inactive) | 19.7% |  | 
19 | CCOC(=O)CN(C(=O)COc1nc(C)cc(C)c1C#N)c1cccc(Cl)c1 | 3.11% (inactive) | 6.09% |  | 
20 | CCCc1nc(NCCO)c(C#N)c2c1CCCC2 | 7.13% (inactive) | 7.48% |  | 

Row | Structure (SMILES) | lipid storage change, negative = inhibition | cell number change | outcome | Potency
21 | O=C(NCCO)C1(c2ccc(Cl)cc2)CCCC1 |  | -14.3% |  | 20.6 µM (active)
22 | CC(=O)NCCC(=O)Nc1nc(-c2c[nH]c3ccccc23)cs1 |  | -1.21% |  | 14.6 µM (active)
23 | CCCCN(C(=S)NC(=O)c1ccccc1)c1c(N)n(Cc2ccccc2)c(=O)[nH]c1=O | -6.94% (inactive) | -12.7% |  | 
24 | Cc1ccc(NS(=O)(=O)c2cc(C(=O)O)ccc2Cl)c(C)c1 | 6.34% (inactive) | -3.54% |  | 
25 | COc1ccc(/C=N/NC(=O)c2ccncc2)cc1CSc1nc2ccccc2s1 | 17.8% (inactive) | 1.7% |  | 
26 | COC(=O)c1ccc(Cl)c(NC(=O)CN2CCOCC2)c1 | -3.77% (inactive) | -12.2% |  | 
27 | CC(C)(C)c1ccc(C2(C)NC(=O)N(CC(=O)NCc3cccs3)C2=O)cc1 (stereo not drawn) |  | 3.77% |  | 5.17 µM (active)
28 | COCCn1c(SCC(=O)Nc2cc(C)on2)nc2c(c1=O)SC(C)C2 (stereo not drawn) | 15.1% (inactive) | 9.04% |  | 
29 | Cc1ccc(C)c(OCCC(=O)OCC(=O)Nc2cccc(S(=O)(=O)N3CCCC3)c2)c1 |  | 13% | inactive | 
30 | CCCn1c(N)c(N(CCOC)C(=O)/C=C/c2ccc(C(=O)OC)cc2)c(=O)[nH]c1=O | -7.54% (inactive) | -4.64% |  | 
31 | COc1cccc(-c2cc(C(=O)N3CCN(Cc4ccc5c(c4)OCO5)CC3)on2)c1 |  | 17% | inactive | 
32 | Cc1ccc(CNC(=O)C(Cc2ccccc2)NS(=O)(=O)c2cccs2)cc1 (stereo not drawn) |  |  | inactive | 
33 | O=C(CCNC(=O)c1ccccc1)Nc1nc2ccccc2s1 |  | 12% |  | 3.66 µM (active)
34 | CCOc1ccc(N(CC(=O)NC2CCCCCC2)S(=O)(=O)c2ccccc2)cc1 |  | 24.3% | inactive | 
35 | COc1ccc(OC)c(NC2=NC3(CCCC3)N=C(N)N2)c1 |  | -7.97% | inactive | 
36 | N#C/C(=C\c1ccc([N+](=O)[O-])o1)c1nc2ccccc2[nH]1 |  | -21.1% |  | 4.11 µM (active)
37 | O=C(O)C1CC=CCC1C(=O)Nc1cccc(F)c1 (stereo not drawn) | -11.4% (inactive) |  |  | 
38 | Cc1cc[n+](C2=C([O-])c3ccccc3C(=O)/C2=N\S(=O)(=O)c2cccs2)cc1C |  | -25.5% |  | 8.2 µM (active)
39 | Cc1nc2c(sc3nc(N4CCOCC4)c4c(c32)CC(C)(C)OC4)c(-c2ccc(Cl)cc2)c1C(=O)O |  | -7.08% |  | 16.4 µM (active)
40 | Cc1cc(Cl)c2oc(C(=O)N(C)CC3CCOCC3)c(C)c2c1 | 5.8% (inactive) | -6.12% |  | 

Row | Structure (SMILES) | lipid storage change, negative = inhibition | cell number change | outcome | Potency
41 | CC(C(=O)Nc1ccc(F)c(F)c1F)N(C)Cc1cccs1 (stereo not drawn) | -15.3% (inactive) | 25.5% |  | 
42 | CCN1CCN(Cc2ccc(NC(=O)c3ccc(C)c(/C=C/c4cnc(Nc5cc(N6CCNCC6)nc(C)n5)cn4)c3)cc2C(F)(F)F)CC1 |  | -17.2% |  | 18.4 µM (active)
43 | O=C(NNc1cccc(Cl)n1)Nc1ccc(Cl)cc1 | 17.2% (inactive) | -10.7% |  | 
44 | CC(=O)N(Cc1ccco1)C1(C(=O)NC2CCCCC2)CCCCC1 | 1.16% (inactive) | -0.0608% |  | 
45 | CCN1CCN(S(=O)(=O)c2ccc(Cl)c(C(=O)N(C)C(c3ccccc3)c3ccccc3)c2)CC1 | 17.2% (inactive) |  |  | 
46 | COc1ccc(C2=NS(=O)(=O)N(C)C(C(=O)Nc3ccc(C(C)=O)cc3)=C2)cc1OC | 0.308% (inactive) | 3.67% |  | 
47 | COc1ccc(C(=O)NCC2(c3ccccc3)CCOCC2)cc1 | 3.47% (inactive) | 16.9% |  | 
48 | O=C(Nc1ccc(N2CCOCC2)cc1)c1ccc([N+](=O)[O-])o1 |  | -16.7% | inactive | 
49 | Cc1ccc(/C=N/n2c(-c3ccccc3)n[nH]c2=S)cc1 | 15.2% (inactive) | 7.92% |  | 
50 | CNC(=O)CN(C)S(=O)(=O)c1ccc(F)cc1 |  |  |  | 20.6 µM (active)
51 | O=C(Nc1ccc(Cl)c([N+](=O)[O-])c1)c1ccc2c(c1)OCCO2 | 2% (inactive) | 0.135% |  | 
52 | COc1ccc([N+](=O)[O-])cc1NC(=O)c1cccnc1 | -20.3% (inactive) | 9.82% |  | 
53 | O=C(NCCN1C(=O)S/C(=C\c2cccnc2)C1=O)c1ccc([N+](=O)[O-])s1 | -4.61% (inactive) | 0.268% |  | 
54 | CCOc1ccc(CCNC(=O)c2sc3nc4n(c(=O)c3c2C)CCC4)cc1 | -17.7% (inactive) | 17.9% |  | 
55 | CCOc1ccc(NC(=O)CN2C(=O)CSC(C)C2=O)cc1 (stereo not drawn) | 18.6% (inactive) | 8.89% |  | 
56 | Cc1ccc(OCCCCNC2CCCCC2)c(C)c1 |  |  | inactive | 
57 | COc1cc(/C=C2\SC(=S)N(CCC(=O)Nc3ccccc3O)C2=O)cc(OC)c1OC | -14.3% (inactive) |  |  | 
58 | COc1ccc(N(C(=O)CNC(=O)c2cccs2)C(C(=O)NCC2CCCO2)c2ccccc2)c(OC)c1 (stereo not drawn) |  | 5.71% | inactive | 
